Source: PubChem BioAssay
Many of the other results were omitted from the sample, so hits are more common in it than they were.
mHTT CaM bind: inhibitors of human mutant huntingtin-calmodulin interaction. P42858. AID 1671202. inhibition, % at 15 µM. AlphaScreen His-mHTT/GST-CaM binding, luminescence. 3.6% of 190,000 active
Pf apPOL block: Pf-apPOL DNA polymerase inhibition; 0.25% of 210,000 active; Recombinant Pf-apPOL, molecular beacon fluorescence, 1.5 h; inhibition, % at 10 µM
A number is an active result; - = inactive; . = no result shown. Cut-off read from the data, not from the text of the source: active = inhibition above about 50%; inactive = the rest.

SMILES	mHTT CaM bind	Pf apPOL block
Oc1ccc(NCc2cccs2)cc1	64.3	-
Cc1cccc(CC(=O)NCC2(O)CCCC2)c1	-	-
O=c1[nH]c2ccc(Br)cc2c(-c2ccccc2)c1C1=NOC(c2ccccc2)C1 (stereo unspecified)	-	-
CC(C)CC(C(=O)Nc1cccc(C(F)(F)F)c1)N1C(=O)c2ccccc2C1=O (stereo unspecified)	57.0	-
CCOC(=O)CCCNC(=O)O[C@@H]1C[C@H]2C[C@@H]1[C@H]1CCCCN1C2	85	-
Cc1ccc2[nH]cc(CCN3CC(C(=O)Nc4ccc(Cl)cc4)CC3=O)c2c1 (stereo unspecified)	-	-
Cc1ccc(Sc2nccnc2N2CCCC(C(=O)N3CCOCC3)C2)cc1 (stereo unspecified)	-	-
COc1ccc(C(=O)Nc2nc(CC(=O)Nc3ccc4c(c3)OCCO4)cs2)cc1	-	-
CCOc1ccc(N2C(=O)CSC2c2cccc([N+](=O)[O-])c2)cc1 (stereo unspecified)	-	-
O=C(NC1CCCCCC1)c1cccc(CN2C(=O)C3CCCN3C(=O)c3ccccc32)c1 (stereo unspecified)	-	-
COc1ccccc1-c1nc(C2CCN(C(=O)Cc3c[nH]c4ccccc34)CC2)no1	76	-
COc1ccc2oc(=Nc3ccc(F)cc3F)c(C(=O)NC(C)=O)cc2c1	-	-
COc1ccc(C(NC(=O)CCc2ccccc2)c2ccc3cccnc3c2O)cc1OC (stereo unspecified)	100.0	-
COc1ccc(-c2nc3cccnc3n2C2CCN(C(=O)NC(C)C)C2)cc1 (stereo unspecified)	-	-
COc1ccc(-c2nc3cccnc3n2C2CCN(C(=O)CCc3ccccc3)C2)cc1 (stereo unspecified)	86	-
Cc1noc(C)c1CCC(=O)N1CCC(c2nc3ccncc3n2C(C)C)C1 (stereo unspecified)	-	-
O=C(NCc1ccccc1Cl)C1CCN(c2nc3ccccc3o2)CC1	-	-
Cc1[nH]nc2c1C(c1ccc(-c3ccccc3Cl)o1)C(C#N)=C(N)O2 (stereo unspecified)	50	-
O=C(c1ccoc1)N1CCC(Cc2nnc(-c3ccccc3)o2)CC1	-	-
OC(CN1c2ccccc2Sc2ccccc21)Cn1cnc(-c2ccccc2)c1-c1ccccc1 (stereo unspecified)	100.2	.
Cc1noc(C)c1CC(=O)N1CCCC2(C1)Nc1ccccc1NC2=NC(C)(C)C (stereo unspecified)	-	-
COc1cc(OC)cc(C(=O)Nc2nc(C(=O)NC(C)c3ccccc3)cs2)c1 (stereo unspecified)	-	-
Cc1noc(-c2cccnc2)c1C(=O)N1CCC(Cc2ccccc2)CC1	-	-
COc1ccc(-n2nc(C(=O)NCc3ccccc3OC)c3ccccc3c2=O)c(OC)c1	-	-
C=CCc1cc(OC)ccc1OCC(O)CN1CCN(c2ccccc2F)CC1 (stereo unspecified)	-	-
SMILES	mHTT CaM bind	Pf apPOL block
COc1cc(C(F)(F)F)cc(C(F)(F)F)c1C(=O)Nc1cc(C)on1	.	-
O=C(Nc1c2c(nn1-c1ccc(F)cc1)CS(=O)(=O)C2)c1cc([N+](=O)[O-])ccc1Cl	-	-
CC(Oc1ccc(Cl)cc1Cl)C(=O)NC1=NN(c2ccccc2)C(=O)C1 (stereo unspecified)	68	-
Cc1ccc2c(Nc3cccc(C(F)(F)F)c3)c(C(=O)N3CCOCC3)cnc2n1	-	-
COc1ccc(C(=O)N2CCc3nc4cc(-c5ccccc5)[nH]n4c(=O)c3C2)c(OC)n1	-	-
CC(C)(C)N=C1Nc2ccccc2NC12CCCN(C(=O)c1ccncc1)C2 (stereo unspecified)	-	-
O=C(O)C1C2CCC(C2)C1C(=O)Nc1nc(-c2ccc(Cl)cc2)cs1 (stereo unspecified)	-	-
O=C1C(=O)N(Cc2ccc(F)cc2)c2ccccc21	-	-
CC(=O)C1=C(C)NC(SCC(=O)c2ccccc2)=C(C#N)C1c1ccccc1Cl (stereo unspecified)	-	-
CCOC(=O)C(Cc1cccc(C(=O)OC)c1)NC(=O)c1ccccc1 (stereo unspecified)	.	-
COc1ccc(-c2csc(Nc3ccc(NC(C)=O)cc3)n2)cc1	59.9	-
CCC(=O)N1CCc2c(c(C(=O)NCc3ccc4c(c3)OCO4)nn2C)C1	-	-
COc1ccc2c(=O)c3c(oc2c1)C(=O)N(CCCN(C)C)C3c1cccc([N+](=O)[O-])c1 (stereo unspecified)	-	-
COc1ccc(CCNC(=O)c2nc(-c3cccc(F)c3)n3c2CCCCC3)cc1OC	50.6	-
COc1ccc(NC(=O)c2c(NC(C)=O)sc3c2CCCC3)c(OC)c1	-	-
c1ccc(Nc2nc(-c3ccccc3)[n+](-c3ccccc3)s2)cc1	-	-
COc1ccc(OCC(=O)N2CCCC2c2nc(-c3cccc(C)c3)no2)cc1 (stereo unspecified)	-	-
CC(=O)C1=C(C)NC(SCC(=O)c2ccccc2)=C(C#N)C1c1ccc(Cl)cc1 (stereo unspecified)	-	-
Cc1cn(S(=O)(=O)c2csc(Cl)c2Br)nc1-c1cccs1	.	-
